Measurements as given in PubChem BioAssay.
Activity calls are given as the source filed them. Unless noted, no stated cut-off is given here; in the data, active means inhibition above about 30%; inactive means the rest.

Assay: yeast transport mutant growth inhibition pilot in 384-well plates, post-Golgi transport modulator project (AID 636; in the data active means inhibition above about 31%)
Settings: absorbance 615 nm, about 18 h, stronger effect = higher value

inhibition, inactive:
COc1ccc(OC)c(CNC(=O)CCN2C(=O)COc3ccccc32)c1 -1.32%
Cc1ccc(C(=O)CSc2nnc(CNc3ccc(C)cc3C)o2)cc1 -0.92%
CCn1c(SCc2cccc(C(F)(F)F)c2)nnc1-c1ccco1 -5.2%
O=C(CC1CCCCC1)NCc1ccccn1 -3.42%
c1ccc(-c2nn3nnnc3c3ccccc23)cc1 -1.04%
CN=C(Nc1ccc2c(c1)OCO2)SC1CC(=O)N(c2ccccc2)C1=O (stereo not given) -4.93%
O=C1c2ccccc2C(=O)N1CCCCN1CCN(CCCCN2C(=O)c3ccccc3C2=O)CC1 -7.33%
Cc1cccc(-n2ncc(C#N)c2N)c1 -2.76%
Cc1cc(NC(=O)COc2ncnc3sc(C)c(C)c23)no1 -3.77%
O=C(CN1C(=O)CCS(=O)(=O)c2ccccc21)NCc1ccc(F)cc1 -5.2%
C=CCSc1n[nH]c(-c2ccc(OC)cc2)n1 -4.53%
COc1ccc(N2CCN(C(=O)CN3C(=O)C4CC=CCC4C3=O)CC2)cc1 (stereo not given) 2.47%
CSC1CCCCC1(O)CSc1nc2c(cc1C#N)CCCC2 (stereo not given) -0.66%
O=C(CCCCn1c(=O)[nH]c2ccsc2c1=O)NCc1cccnc1 -1.18%
CCc1nnc(NC(=O)OCc2ccccc2)s1 -0.91%
O=C(CP(=O)(c1ccccc1)c1ccccc1)N1CCCCC1 -3.51%
Cc1nc(NC2=NCN(CCc3ccccc3)CN2)nc2c(C)cccc12 -3.82%
O=C(c1ccc(CNS(=O)(=O)c2cccc(C(F)(F)F)c2)cc1)N1CCOCC1 -8.67%
CCNc1oc(COc2ccccc2F)nc1C#N -2.6%
CC1CC(C)CN(CCCNC(=O)c2ccc3c(c2)NC(=O)C(N2CCCCC2)S3)C1 (stereo not given) 2.4%
CS(=O)(=O)N(CC(=O)NC1CC1)c1cccc(F)c1 -5.19%
O=C(CCCNS(=O)(=O)c1ccccc1)NCc1ccco1 -4.67%
CCOC(=O)CSC1=Nc2ccccc2C2=NC(CC(=O)NCc3cccs3)C(=O)N12 (stereo not given) -6.75%
Cc1ccc(-c2nnn(CC(=O)N(CC(=O)NCC3CCCO3)c3ccccc3)n2)o1 (stereo not given) -5.97%
O=C(c1ccncc1)N1CCN(C(=O)c2cccs2)CC1 -1.73%
CC(=O)CC(=O)Nc1ccccc1NC(C)=O -2.86%
O=C(O)C1CC=CCC1C(=O)Nc1cccc(C(=O)N2CCCCC2)c1 (stereo not given) -5.2%
C#CCN1C(=O)C(O)(CC(=O)c2cc(OC)ccc2OC)c2ccccc21 (stereo not given) -4.8%
Cn1c(COc2ccccc2)nnc1SCC(=O)Nc1ccc(N2CCOCC2)c(Cl)c1 -7.37%
Nn1cnnc1SCC(=O)Nc1ccc2c(c1)OCCO2 -4.4%
N#Cc1nc(COc2ccccc2)oc1NCCN1CCOCC1 -4.68%
CSc1nnc(-c2cnccn2)n1C -0.39%
Cc1ccc(OCc2nnc(SCC(=O)N3CCOCC3)n2C)cc1 -0.93%
Cc1[nH]nc2c1C1(CCN(C(=O)c3ccccc3)CC1)C(C#N)=C(N)O2 0.52%
COc1ccc(S(=O)(=O)NC(CC(=O)NCc2ccco2)c2ccco2)cc1 (stereo not given) -2.08%
COc1ccc(C(=O)N2CCOCC2)cc1Br -2.24%
Cn1c(=O)c2ccccc2n(Cc2ccccc2F)c1=O -0.66%
CN(C)C(=O)C12CCC(C)(c3nc4ccccc4nc31)C2(C)C (stereo not given) 3.03%
CC1(C)NC(=O)N(CCOc2cccc(Cl)c2Cl)C1=O -5.2%
Cc1nn(Cc2ccccc2)c(C)c1NC(=O)CCC(=O)O 3.42%

Assay: growth suppression of yeast trafficking mutant, preliminary HTS, modulators of trafficking downstream of Golgi apparatus project, 1536-format plate, OD 615 nm (AID 637)
Settings: yeast transport mutant growth, absorbance 615 nm, 18 h; stronger effect = higher value

inhibition, inactive:
COc1ccc(OC)c(CNC(=O)CCN2C(=O)COc3ccccc32)c1 -2.06%
Cc1ccc(C(=O)CSc2nnc(CNc3ccc(C)cc3C)o2)cc1 -10.5%
CCn1c(SCc2cccc(C(F)(F)F)c2)nnc1-c1ccco1 -0.16%
O=C(CC1CCCCC1)NCc1ccccn1 -6.67%
c1ccc(-c2nn3nnnc3c3ccccc23)cc1 0.79%
CN=C(Nc1ccc2c(c1)OCO2)SC1CC(=O)N(c2ccccc2)C1=O (stereo not given) -0.79%
O=C1c2ccccc2C(=O)N1CCCCN1CCN(CCCCN2C(=O)c3ccccc3C2=O)CC1 6.98%
Cc1cccc(-n2ncc(C#N)c2N)c1 -1.11%
Cc1cc(NC(=O)COc2ncnc3sc(C)c(C)c23)no1 5.56%
O=C(CN1C(=O)CCS(=O)(=O)c2ccccc21)NCc1ccc(F)cc1 -3.81%
C=CCSc1n[nH]c(-c2ccc(OC)cc2)n1 -2.06%
COc1ccc(N2CCN(C(=O)CN3C(=O)C4CC=CCC4C3=O)CC2)cc1 (stereo not given) 14.8%
CSC1CCCCC1(O)CSc1nc2c(cc1C#N)CCCC2 (stereo not given) -1.9%
O=C(CCCCn1c(=O)[nH]c2ccsc2c1=O)NCc1cccnc1 -0.63%
CCc1nnc(NC(=O)OCc2ccccc2)s1 11.4%
O=C(CP(=O)(c1ccccc1)c1ccccc1)N1CCCCC1 6.83%
Cc1nc(NC2=NCN(CCc3ccccc3)CN2)nc2c(C)cccc12 4.76%
O=C(c1ccc(CNS(=O)(=O)c2cccc(C(F)(F)F)c2)cc1)N1CCOCC1 1.43%
CCNc1oc(COc2ccccc2F)nc1C#N 1.43%
CC1CC(C)CN(CCCNC(=O)c2ccc3c(c2)NC(=O)C(N2CCCCC2)S3)C1 (stereo not given) -7.14%
CS(=O)(=O)N(CC(=O)NC1CC1)c1cccc(F)c1 0%
O=C(CCCNS(=O)(=O)c1ccccc1)NCc1ccco1 1.9%
CCOC(=O)CSC1=Nc2ccccc2C2=NC(CC(=O)NCc3cccs3)C(=O)N12 (stereo not given) -5.56%
Cc1ccc(-c2nnn(CC(=O)N(CC(=O)NCC3CCCO3)c3ccccc3)n2)o1 (stereo not given) -1.11%
O=C(c1ccncc1)N1CCN(C(=O)c2cccs2)CC1 -2.38%
CC(=O)CC(=O)Nc1ccccc1NC(C)=O 1.43%
O=C(O)C1CC=CCC1C(=O)Nc1cccc(C(=O)N2CCCCC2)c1 (stereo not given) 9.21%
C#CCN1C(=O)C(O)(CC(=O)c2cc(OC)ccc2OC)c2ccccc21 (stereo not given) 1.9%
Cn1c(COc2ccccc2)nnc1SCC(=O)Nc1ccc(N2CCOCC2)c(Cl)c1 -0.48%
Nn1cnnc1SCC(=O)Nc1ccc2c(c1)OCCO2 8.41%
N#Cc1nc(COc2ccccc2)oc1NCCN1CCOCC1 10.5%
CSc1nnc(-c2cnccn2)n1C 4.92%
Cc1ccc(OCc2nnc(SCC(=O)N3CCOCC3)n2C)cc1 -6.35%
Cc1[nH]nc2c1C1(CCN(C(=O)c3ccccc3)CC1)C(C#N)=C(N)O2 6.83%
COc1ccc(S(=O)(=O)NC(CC(=O)NCc2ccco2)c2ccco2)cc1 (stereo not given) 4.29%
COc1ccc(C(=O)N2CCOCC2)cc1Br -4.92%
Cn1c(=O)c2ccccc2n(Cc2ccccc2F)c1=O 1.75%
CN(C)C(=O)C12CCC(C)(c3nc4ccccc4nc31)C2(C)C (stereo not given) -4.6%
CC1(C)NC(=O)N(CCOc2cccc(Cl)c2Cl)C1=O 10.2%
Cc1nn(Cc2ccccc2)c(C)c1NC(=O)CCC(=O)O -1.75%
